# Screening results: PubChem BioAssay, National Center for Advancing Translational Sciences (NCATS)
# TDP-43 yeast inh: inhibitors of TDP-43 toxicity in yeast | TDP-43 expressing yeast growth rescue, BacTiter-Glo, 24 h | Potency, µM (doses to about 46.1 µM), without a hit: at the highest dose growth rescue (activation), usual class: activators | hit rate 1.8% among 410,000 | AID 652104; further: % of control where 0% means no effect; nearly all actives have a fitted effect of over 50% in size
#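 In this qHTS, compounds that restore growth of yeast expressing TDP-43 appear as activators. Cells (OD600=0.02, galactose medium, raffinose-pregrown) are incubated with compound 24 hr at 30 deg C and growth is quantified by BacTiter-Glo.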
# Abeta rescue: A-beta toxicity reversal in yeast; hit rate 0.063% among 410,000; yeast expressing A-beta42, growth rescue, OD600, 48 h; response scale: 0% DMSO, 100% iron-clioquinol control; AID 1347071; Potency, µM (top dose mostly 46.1 µM), hits mostly activators; further: nearly all actives have a fitted effect of over 55% in size
#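 Growth rescue measured by 600 nm absorbance after 48 h yeast culture at 30 C with compound. Values normalized between DMSO and an equimolar ferric chloride plus clioquinol control.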
# Mito fusion yeast: mitochondrial division inhibition or fusion activation; S. cerevisiae fusion-defective mutant growth rescue, CellTiterGlo 48 h; Potency, µM (top dose mostly 46.1 µM), for the others: at the top dose growth rescue (activation), most hits filed as activators; hit rate 0.23% among 320,000; AID 485298; further: % of control where 0% means no effect; nearly all actives have a fitted effect of over 45% in size
#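 Growth-rescue viability read-out: after 48 h at the non-permissive 37C in glycerol/ethanol YPEG, yeast mitochondrial fusion mutants are measured by CellTiterGlo luminescence; compounds (23 nl pinned per well) restoring growth score as division inhibitors or fusion activators.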
# aSyn yeast inh: rescues yeast growth from alpha-synuclein toxicity | Potency, µM (doses to about 46.1 µM), for the others: at the highest dose growth rescue (activation), hits mostly activators | hit rate 0.14% among 370,000 | Yeast expressing alpha-synuclein, growth rescue, BacTiter-Glo, 24 h; further: % of control where 0% means no effect; nearly all actives have a fitted effect of over 65% in size
#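 Galactose-induced alpha-syn yeast (OD600=0.02, raffinose-pregrown) + pinned cpd, 24 hr, 30 deg C; growth by BacTiter-Glo luminescence. Growth restoration scores as activation.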
# FUS suppressor: rescues growth of FUS-expressing yeast | AID 1347120 | Potency, µM (series often up to 76.6 µM), usual class: activators | S. cerevisiae FUS-expressing, growth rescue, OD600, 24 h | hit rate 0.24% among 390,000;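 further: plate controls were DMSO vehicle for no effect and reference control for full effect; nearly all actives have a fitted effect of over 55% in size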
#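 S. cerevisiae expressing FUS from galactose induction served as the toxicity model. Growth after 24hr at 30C, read as absorbance at 600 nm, indicates suppression of toxicity; compounds dosed at several concentrations.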
# An asterisk follows results filed as active; i = inactive; u = inconclusive; x = no result shown; [ ] = dose if it differs, or a comment. A selection: hits, their analogues and other compounds. The true share with any hit is near 2.2%. The call rests on the fitted dose curve; in most records, active means well fitted curve in the direction sought with a large enough effect; inconclusive means small, poorly fitted or top-dose-only effect, or another doubt; inactive means no such curve, though single readings can be large; an effect the other way counts as inactive or inconclusive. Potency means the concentration at half of the fitted maximal effect.
SMILES,TDP-43 yeast inh,Abeta rescue,Mito fusion yeast,aSyn yeast inh,FUS suppressor
Cc1ccccc1C(=O)Oc1ccc(Cl)cc1C(=S)N1CCOCC1,13µM*,i,-3%,-9%,i
Brc1ccc(Oc2nnnn2-c2ccccc2)cc1,16µM*,i,0%,-1%,i
CC(C)CC(=O)NC(=S)NNC(=O)c1ccc([N+](=O)[O-])cc1,18µM*,u,-2%,u,i
COC(=O)c1ccc(N/C(=N/S(=O)(=O)c2ccccc2)c2ccccc2)cc1,15%,i,0%,2%,x
CCCCOc1ccc(C(=O)NCc2nnnn2-c2ccc(C)c(C)c2)cc1,20µM*,i,x,x,i
COc1cccc(NC(=O)c2oc3ccccc3c2NC(C)=O)c1,-11%,i,2%,-1%,i
Cc1ccc(CN2C(=O)[C@@H]3Cc4c([nH]c5ccccc45)C(C)(C)N3C2=O)cc1,x,u,x,x,i
CC(=O)N1CCc2cc(CNS(=O)(=O)c3ccc(C(C)(C)C)cc3)ccc21,29%,i,x,x,u
COc1ccc(N2CCC(CNC(=S)Nc3cc(C)ccc3C)C2)cc1 (configuration not stated),14µM*,u,14%,u,i
O=C(Nc1ccc(-c2nc3cc(NC(=O)c4ccc(Cl)cc4)ccc3o2)cc1)c1ccc(Cl)cc1,5%,i,x,x,i
C[C@H](NC(N)=O)C(=O)Nc1ccc(N2CCOCC2)c(S(=O)(=O)Nc2ccc(Cl)cc2)c1,-32%,i,2%,-7%,i
COc1ccc(C(C)(O)c2nc(-c3ccc(F)c(Cl)c3)cs2)cc1 (configuration not stated),18µM*,u,x,-11%,i
COC(=O)c1cc(NC(=O)c2ccc3c(c2)N(Cc2cccc(Cl)c2)C(=O)c2ccccc2S3=O)cc(C(=O)OC)c1 (configuration not stated),8%,i,x,x,i
CCn1c(/C=C/c2ccccc2C)nc2ccccc2c1=O,29%,i,2%,-2%,i
Cc1ccc(C)c(Sc2ccc(NC(=O)CCl)cc2)c1,8.9µM*,i,6%,17%,i
CCCC[C@@H]1CNC(=S)N1CCc1cccc2ccccc12,35µM*,u,7%,21%,i
O=C(O)CSc1ncnc2c1oc1ccccc12,-14%,i,1%,0%,i
Cc1ccccc1NC(=O)c1ccc(-c2ccc(Cl)cc2Cl)o1,20µM*,u,u,1%,i
C#CCOCCOCCOCCNc1nc(N2CCN(C(=O)CCCCCCCCCCNC(=O)[C@H](CCCCN)n3cc(C)nn3)CC2)nc(N2CCN(C(=O)CCCCCCCCCCNC(=O)[C@@H]([C@H](C)O)n3cc(C)nn3)CC2)n1,5%,i,-8%,0%,11µM*
S=c1nc(-c2ccccc2)n(-c2ccccc2)[nH]1,-8%,i,-18%,-2%,i
COc1ccc(S(=O)(=O)n2nc(C)c(S(=O)(=O)N3CCC(C)CC3)c2C)cc1C,25%,i,x,x,i
CC(C)(C)NC(=O)C(c1ccccc1F)n1c(=O)c(-c2cc3ccccc3[nH]2)nc2ccccc21 (configuration not stated),u,i,x,7.1µM*,u
CN1C(=O)Cc2cc(S(=O)(=O)NCc3ccc(Cl)cc3)ccc21,u,i,x,x,i
COc1ccc(Br)c(C(=O)OCC(=O)NC2CCCCCC2)c1,22µM*,i,23%,16%,i
CCOC(=O)c1c(-c2ccccc2)csc1NC(=O)c1nc(S(=O)(=O)CC)ncc1Cl,4µM*,i,x,x,i
SMILES,TDP-43 yeast inh,Abeta rescue,Mito fusion yeast,aSyn yeast inh,FUS suppressor
CCOc1ccc(C(c2c(O)cc(C)n(CCOC)c2=O)N2CCN(c3ccccc3F)CC2)cc1 (configuration not stated),20%,i,x,x,i
COC(=O)[C@]1(C)N[C@H](CN(C)S(=O)(=O)c2ccc(-c3ccccc3)cc2)[C@@H]2C(=O)N(C)C(=O)[C@@H]21,-2%,i,x,3.2µM*,i
O=C(Cc1ccccc1)NC1CC(=O)N(c2ccccc2)C1 (configuration not stated),15%,i,x,x,i
Cc1ccc2c(c1)N(S(=O)(=O)c1ccc(CN3C(=O)c4cccnc4C3=O)cc1)CCO2,-9%,i,11µM*,5%,i
COc1ccc(-c2nc(C)c(CCNC(=O)c3c(F)cccc3F)s2)cc1,10µM*,i,x,-1%,i
CSCC(=O)N1CCCC(CO)(Cc2ccccc2C)C1 (configuration not stated),-16%,i,22µM*,-4%,i
CCc1nc2c(OCc3c(C)noc3C)cccn2c1N(C)C(=O)c1ccccc1F,27%,i,x,-10%,i
Cc1cc(C)nc(NS(=O)(=O)c2ccc(NC(=O)c3ccc4c(c3)OCCO4)cc2)n1,0%,i,-1%,4%,i
O=C(CSc1nnc(-c2ccco2)c(-c2ccco2)n1)Nc1ccccc1,9%,i,-2%,-1%,22µM*
Cc1cccc2sc(N(Cc3cccnc3)C(=O)Cc3ccccc3)nc12,13µM*,i,x,x,i
Cc1ccc(/C=N/NC(=O)c2ccccc2OCc2ccc(F)cc2)o1,12%,i,-4%,-6%,i
COc1ccc(OC)c(-c2csc(NC(=O)CN3C(=O)C4CCCCC4C3=O)n2)c1 (configuration not stated),2%,i,-4%,3%,u
CN(C)c1ccc(S(=O)(=O)N2CCC(Cc3ccccc3)CC2)cn1,21%,i,x,5%,i
COc1ccc(OC)c(-c2nnc3n2N=C(c2ccc(OC)c(OCC4CC4)c2)CS3)c1,x,i,x,x,28µM*
Cc1ccc(-n2cc(-c3ccccc3)c3c(NC4CCCC4)ncnc32)cc1,35µM*,i,x,x,i
Cc1c(-c2ccccc2)n(-c2ccccc2O)c2nc3c(c(=O)n(C)c(=O)n3C)n12,3%,i,x,-8%,i
O=C(Nc1ccc(Cl)cc1)c1ccc2c(c1)N(Cc1ccccc1)CCS2,24%,i,x,x,i
O=C(CCc1ccccc1)N(Cc1cccnc1)c1nc2c(F)cccc2s1,16µM*,i,x,x,i
CCN(CC)CCNC(=O)c1ccc2c(c1)NC(=O)C(CS(=O)(=O)Cc1ccc(F)cc1Cl)N2 (configuration not stated),3%,i,-10%,x,u
COc1cc(S(=O)(=O)NCc2ccc3c(c2)OCO3)ccc1F,u,i,-13%,11%,i
Cc1ccc(Cc2nc3ccccc3nc2SCC(=O)NCCC(C)C)cc1,u,i,x,x,i
COc1cccc(OC)c1C(=O)OCC(=O)Nc1ccc(OC(F)(F)F)cc1,14µM*,i,12%,-4%,i
O=C1C(Cc2ccccc2)Nc2ncnc(N3CCc4ccccc4C3)c2N1Cc1ccc(Cl)cc1 (configuration not stated),6%,i,10µM*,15%,u
